Data: ChEMBL document CHEMBL3988442, “University of Dundee, Small-Polar-MMV Screening Library” (2021)

Target: AMP-activated protein kinase, AMPK (Homo sapiens) (UniProt P54646+O43741+P54619+Q9UGJ0+Q9Y478+Q13131+Q9UGI9)
Experiment: AMP-dependent Kinase enzyme assay. An in vitro enzyme assay that detects ADP turnover that is directly proportional to AMPK activity. This uses naive AMPK that is activated during the assay with MK-8722
Format: functional
Set-up: scale not given: direction of the effect not stated beside the values
Conditions: 30 µM

SMILES | Percent Effect [%]
CNC(=O)c1cn2cc(-c3cccc(Cl)c3)n(CC=C(C)C)c(=O)c2n1 | 2.79
COC(CNC(=O)c1ccoc1)c1cccc(Cl)c1 (stereo unspecified) | -1.5
O=C(C1CC1)N1CCCC(C2=Nc3ccccc3S(=O)(=O)N2)C1 (stereo unspecified) | 24.4
CN1CC(C(=O)NCCc2ccc3c(c2)OCCO3)CC1=O (stereo unspecified) | 2.3
Cc1nn(C)c(C)c1C1COCCN1C(=O)NC1CC1 (stereo unspecified) | -1.36
O=C(CCCn1cccn1)N1CCCC(n2cncn2)C1 (stereo unspecified) | 5.88
COc1cc(C(=O)O)ccc1OCC(=O)NCCc1ccccc1 | 2.55
CCN(Cc1cccc2c1OCCO2)C(=O)NC(C)(C)C | -7.11
Cn1cnc(S(=O)(=O)N2C[C@@H]3CC[C@H](C2)N(Cc2ccccn2)C3)c1 | 84.4
CC1CC(NS(=O)(=O)c2ccc(C(F)(F)F)nc2)C1 (stereo unspecified) | 19.9
COCC(NC(=O)c1cc(NC(C)=O)ccc1Cl)c1ccccn1 (stereo unspecified) | 1.62
CC(C)OCCN1CCC(Nc2nccnc2C#N)CC1 | -5.15
CCCOc1ccc2c(c1)OCC(CNC1CCc3ncnn3C1)=C2 (stereo unspecified) | 10.2
C[C@@H]1CN(Cc2cn(C)nc2-c2ccccc2F)C[C@H](C)O1 | 19.5
O=S(=O)(NC1CCOC1)c1ccc(C(F)(F)F)nc1 (stereo unspecified) | 6.19
CCCn1ncc(C(=O)N2CCCC(OCc3ccccn3)C2)c1C (stereo unspecified) | -1.18
CCCN1CCC(NCc2cccc(CN3CCOC(C)C3)c2)CC1 (stereo unspecified) | -4.13
CCC(C)NC(=O)Nc1cccc(OC)c1 (stereo unspecified) | -9.8
O=S1(=O)NC(C2CCCN(S(=O)(=O)N3CCCC3)C2)=Nc2ccccc21 (stereo unspecified) | 13.9

SMILES | Percent Effect [%]
N#Cc1cc(S(N)(=O)=O)ccc1N1CCc2c(Cl)cccc2C1 | 17.4
CCCc1nnc(N2CCC(N3CCCCCC3)CC2)o1 | -2.81
O=S(=O)(N1CCOCC1)N1CCCCC1CCn1cccn1 (stereo unspecified) | 29.5
Cc1nc(N)nc(C)c1CC(=O)N1CCC2(CC1)OCCCC2O (stereo unspecified) | 73.8
COC(=O)c1ncccc1N1CCC(C(O)c2ccccc2)CC1 (stereo unspecified) | 12.8
CC(C)c1nnc2n1CCN(Cc1cccc3c1OCCO3)C2 | 12.9
Cc1ccc(C(C(=O)NC(C)(C)CN2CCCC2)N(C)C)cc1 (stereo unspecified) | -22.5
Cc1ccc(Br)cc1C(=O)Nc1cc(C(N)=O)n(C)c1 | 0.519
Cc1c(NC(=O)NCCO)cccc1OC1CCCC1 | -2.68
Cc1nsc(C(=O)NCCc2ccc(S(N)(=O)=O)cc2)n1 | 2.83
CCn1cc(-c2cc(C(=O)N3CCOCC3)c3cc(Cl)ccc3n2)cn1 | 11.8
CCC(O)CNC(=O)c1cc(COc2ccc(OC)cc2Cl)[nH]n1 (stereo unspecified) | 2.19
COc1c(C2CCCN2C(=O)c2ccc(C(N)=O)s2)c(C)nn1C (stereo unspecified) | -4.26
Cc1cc(C[S+]([O-])Cc2ccccc2F)on1 (stereo unspecified) | 6.4
CCc1ccc2nc(C)cc(C(=O)NC3CCNC3=O)c2c1 (stereo unspecified) | -4.37
CSCCC(=O)N1CCN(CC(C)O)CC1 (stereo unspecified) | -1.95
CNC(=O)c1cccnc1NCc1ccc(-n2cccn2)cc1 | -0.487
O=C(O)CCn1ccc2c(nnc3c(-c4ccc(F)cc4)cnn32)c1=O | 18.8
CCSCC(C)NCc1ccccc1-n1ccnc1 (stereo unspecified) | 7.25

SMILES | Percent Effect [%]
CC1CN(C)CCN1C(=O)c1cccn1Cc1cccs1 (stereo unspecified) | 3.93
COc1cccc(NC(=O)NCC2CCCN(C3CCOCC3)C2)c1 (stereo unspecified) | 6.25
CCn1c(C2CCN(C(=O)c3ccc4sc(C)nc4c3)CC2)n[nH]c1=O | -0.0637
Cc1nsc(N2CCCN(CC(=O)N(C)C3CC3)CC2)n1 | 7.25
CN(CCCOc1ccccc1Cl)C(=O)CN1CCNC1=O | 10.2
N#Cc1c(C2CC2)cc(-c2ccc(F)c(F)c2)nc1N | 10.4
Oc1ccc(N2CCC(Cc3ccccc3)CC2)nn1 | 9.16
Cc1cc(CNS(C)(=O)=O)ccc1N(C)C | 1.62
O=C(Cn1nc2ccccc2n1)N1CCCC(O)(CN2CCCC2)C1 (stereo unspecified) | -2.27
O=C(O)c1cn(CC2CCCN(c3ccc4ccccc4n3)C2)nn1 (stereo unspecified) | -0.883
Cc1nc(C2CCCNC2)cc(N2CCc3nc(N)sc3C2)n1 (stereo unspecified) | 3.73
Cc1nccn1-c1nccnc1C1CCCN(C)C1 (stereo unspecified) | 1.28
NC1CCc2nc(-c3ccncc3)nc(Nc3cccc(F)c3)c2C1 (stereo unspecified) | -70.9
CS(=O)(=O)c1ccc(NC(=O)NCCC2=CCCCC2)cc1 | -2.69
CCC1(CC)CC(=O)N(CC(O)c2cc(F)ccc2F)C1=O (stereo unspecified) | 11.8
O=C(CCC1CCCO1)NCCCO (stereo unspecified) | -4.81
COc1nccc(N2CC[C@@H](N3CCCCCC3)[C@H](O)C2)c1C#N | -1.86
Cc1cc(C)n(-c2cccc(NC(=O)N3CCC[C@@H]3CO)c2)n1 | -5.07
